Compounds without any hit were thinned out: in the full panel of roughly 83,000, 20% have a hit.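 For each line, cells grew in 96-well plates with the test compound present at a single concentration for 48 hours.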 The source made the active and inactive calls. How the source made its calls: active means growth percent below 10; inactive means the rest.
Tested on: HL-60(TB) leukemia
Test: NCI-60 one-dose screen, 48 h (100 = growth as untreated, 0 = no growth, -100 = all killed)
Settings: 10 µM unless noted

Row | SMILES | growth
1 | COc1cc2cc3c(nc2cc1OC)CCN3Cc1ccc(NC(=O)Nc2cc(C(F)(F)F)cc(C(F)(F)F)c2)cc1 | 81.5% (inactive)
2 | CCCCn1c(=O)[nH]c2c(c1=O)C(c1ccc(Cl)cc1)c1c([nH]c(=O)n(CCCC)c1=O)N2 | 99.2% (inactive)
3 | CCc1ccc(CNc2ccc(N3CCOCC3)c(C(=O)O)c2)cc1 | 100% (inactive)
4 | CC(=O)c1nc2ccccc2n1CCNC(N)=O | 80.5% (inactive)
5 | Nc1nc(Nc2ccccc2SSc2ccccc2Nc2nc(N)nc(-c3cccs3)n2)nc(-c2ccsc2)n1 | -7.94% (active)
6 | NS(=O)(=O)c1ccc(-n2nc(-c3ccc(Cl)cc3)ccc2=O)cc1 | 83.7% (inactive)
7 | c1ccc(CCc2ccccc2-c2cc(-c3ccccc3)on2)cc1 | 76.2% (inactive)
8 | C=C(C)[C@@H]1C/C=C(/C=O)CC[C@@H]2O[C@@]2(C)CC/C=C(\C)CC1 | 162% (inactive)
9 | COc1ccccc1S(=O)(=O)Nc1ccc2c3c(cc(-c4cnn(C5CC5)c4)nc13)C(=O)N2C | -10% (active)
10 | O=C(NCCNc1nccc(-c2c(-c3cccc(O)c3)nc3sccn23)n1)Nc1cc(C(F)(F)F)cc(C(F)(F)F)c1 | 97.3% (inactive)
11 | Fc1c[c-]c(-c2ccccn2)c(F)c1.[CH3-].[Pt+2].c1ccc(P(C[PH+](c2ccccc2)c2ccccc2)c2ccccc2)cc1 | -24.2% (active)
12 | Cc1cc(Cl)nc(N2CCN(CCNc3ccnc4cc(Cl)ccc34)CC2)n1 | 27.8% (inactive)
13 | NC(=O)c1cccc(N2Cc3ccccc3OC3=C2C(=O)c2c(O)ccc(O)c2C3=O)c1 | -46.3% (active)
14 | COc1cccc(-c2nn(-c3ccccc3)cc2-c2ccnc(NCCCO)c2)c1 | -7.94% (active)
15 | Cc1cccc(NC(=O)Nc2ccc(-c3ccc4c(c3)NC(=O)/C4=C\c3ccc[nH]3)cc2)c1 | 75.1% (inactive)
16 | O=c1[nH]c(NCc2nnnn2-c2ccc(Br)cc2)nc2sc3c(c12)CCCC3 | 103% (inactive)
17 | COc1ccc(N=c2nc3sc4cc(Cl)ccc4n3c(N)c2C#N)cc1 | 119% (inactive)
18 | Clc1ccc2c(NCCCCNc3nc(N4CCOCC4)nc4ccccc34)ccnc2c1 | -59.8% (active)
19 | Cc1ccc2nc(N)nnc2c1 | 125% (inactive)
20 | Fc1ccc(Nc2ncnc3ccc(-c4cn[nH]c4)cc23)cc1Cl | 83.7% (inactive)

Row | SMILES | growth
21 | COc1ccc(-c2nc3ccccn3c2-c2nnc(-c3cc(OC)c(OC)c(OC)c3)o2)cc1 | 85.6% (inactive)
22 | C=C1C(=O)C2CCN1CC2 | 97.4% (inactive)
23 | CCN1C(=O)N(CC)C2C1NN=c1s/c(=C\c3ccccn3)c(=O)n12 (stereo not given) | -22.5% (active)
24 | O=C(NC1CC(F)C1)c1cc2cccnc2n1-c1ccc(Cl)c(Cl)c1 (stereo not given) | 97.2% (inactive)
25 | O=C1c2c(c3c4ccccc4[nH]c3c3ccc4ccccc4c23)C(=O)N1CCN1CCNCC1 | 43.6% (inactive)
26 | OCc1cnc2ccccc2c1NC1CCCCCC1 | 88.5% (inactive)
27 | Cn1cc(/C=C2/C(=O)Nc3ccccc32)c2ccccc21 | 85.8% (inactive)
28 | CN1CCN(C(=O)[C@@]2(C)CC[C@]3(C)CC[C@]4(C)C(=CC[C@@H]5[C@@]6(C)CCC(=O)NC(C)(C)[C@@H]6CC[C@]54C)[C@@H]3C2)CC1 | -35.8% (active)
29 | COc1cccc(-c2nn(-c3ccccc3)cc2-c2ccnc(NCCCNS(=O)(=O)c3cccc(F)c3)c2)c1 | 9.51% (active)
30 | Cn1cccc1-c1nc2c3c(ccc2[nH]1)C(=O)c1ccccc1C3=O | 82.3% (inactive)
31 | NC(N)=N/N=C(/c1ccccc1)c1ccc(F)cc1 | -70.6% (active)
32 | COc1c(O)cc2c(c1CC=C(C)C)OC(=O)c1c(cc(O)c(CC=C(C)C)c1O)O2 | 31% (inactive)
33 | N#Cc1c(-c2ccc(F)cc2)nc(N/N=C/c2c[nH]c3ccccc23)nc1N1CCOCC1 | 2.62% (active)
34 | C=C1CC2(OC1=O)C(=O)N(CCCN1C(=O)C3(CC(=C)C(=O)O3)c3ccccc31)c1ccccc12 (stereo not given) | -26.5% (active)
35 | CCCCCOC(=O)c1cccc(NC(=O)CN(CC)CC)c1 | 101% (inactive)
36 | COc1ccccc1/C=C1\COc2ccc(O)cc2C1=O | 1.08% (active)
37 | CCCCCC#CC(=O)O | 97.4% (inactive)
38 | CC(=O)C1CCC(C)=CC1=O (stereo not given) | 119% (inactive)
39 | COc1ccc2nc(-c3ccc(OC)c(OC)c3)cc(-c3nnc(SCC(=O)Nc4ccc(C(C)=O)cc4)o3)c2c1 | 77.7% (inactive)
40 | c1ccc(Cn2cnc3ccc(-c4nc(-c5ccc6c(c5)ncn6C5CCCCC5)cn5ccnc45)cc32)cc1 | -20.8% (active)
